Source: PubChem
GSH fluor: compound fluoresces at 488/530 nm on GSH beads | GSH beads flow cytometry, compound fluorescence 488/530 nm; active compounds read high | fluorescence (KMESF) at 10 µM | actives 0.25% (n = 190,000); in the data active means fluorescence above about 89;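 further: glutathione beads carrying GST-tagged Bcl family fusion proteins plus one bare bead set; values are compound well signal with DMSO vehicle wells as background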
RGS7-Gao reg: modulates binding of RGS7 to human Galphao | actives 0.35% (n = 220,000) | AID 1439 | Multiplexed bead flow cytometry; actives lie on both sides | P09471 | binding response (% of control), % at 10 µM; in the data active means binding response below about 49% or above about 150%; inconclusive means no clear call, values can overlap the other calls; inactive means in between;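 further: fluorescent Galphao held in activated GDP-AlF4 state binding bead-coupled RGS7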
Target sequence (P09471 whole entry, looked up): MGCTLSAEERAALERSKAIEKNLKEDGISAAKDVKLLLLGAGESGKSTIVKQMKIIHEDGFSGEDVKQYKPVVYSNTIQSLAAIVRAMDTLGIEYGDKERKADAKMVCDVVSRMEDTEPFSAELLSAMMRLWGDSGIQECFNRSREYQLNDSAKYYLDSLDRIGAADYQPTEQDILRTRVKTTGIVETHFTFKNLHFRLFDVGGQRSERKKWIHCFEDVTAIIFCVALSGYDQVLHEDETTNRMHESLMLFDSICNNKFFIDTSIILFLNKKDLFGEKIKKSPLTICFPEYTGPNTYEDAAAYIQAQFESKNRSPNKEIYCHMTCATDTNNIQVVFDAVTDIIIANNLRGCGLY
Avidin bead fluor: compound fluoresces at 488/530 nm on avidin beads; compound fluorescence 488/530 nm, flow cytometry; active compounds read high; fluorescence (KMESF) at 10 µM; actives 0.38% (n = 220,000); in the data active means fluorescence above about 47
RGS8-Gao reg: modulates binding of RGS8 to human Galphao. P09471. AID 1423. actives 0.34% (n = 220,000). multiplexed bead flow cytometry; actives lie on both sides. response (percent of control binding), % at 10 µM; in the data active means response below about 60% or above about 140%; inactive means in between;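 further: Galphao activated as the GDP aluminium fluoride complex binding bead-coupled RGS8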
RGS4-Gao reg: human RGS4-Galphao interaction regulation; P09471; Multiplexed bead flow cytometry, RGS4-Galphao binding; actives lie on both sides; actives 0.33% (n = 220,000); AID 1415; binding response (% of control), % at 10 µM; in the data active means binding response below about 49% or above about 150%; inactive means in between;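 further: fluorescent Galphao activated with aluminum fluoride binding bead-coupled RGS4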
RGS16-Gao: modulates binding between human RGS16 and Galphao | binding response (% of control), % at 10 µM | bead-based flow cytometry RGS16-Galphao binding, fluorescence; actives lie on both sides | actives 0.38% (n = 220,000);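 further: Galphao activated by GDP with aluminum fluoride before binding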
RGS4-Gao HTS: RGS4-Galphao interaction regulator (human). shares compounds with RGS16-Gao. multiplexed bead flow cytometry, RGS–Galpha-o binding. RGS4–Galpha-o binding response, % at 10 µM. actives 99% (n = 1,600);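 further: fluorescently labeled Galpha-o bound to GDP with aluminium fluoride binding biotinylated RGS beads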
Target sequence (P09471 whole entry, looked up): as above
Target sequence (P49798 whole entry, looked up): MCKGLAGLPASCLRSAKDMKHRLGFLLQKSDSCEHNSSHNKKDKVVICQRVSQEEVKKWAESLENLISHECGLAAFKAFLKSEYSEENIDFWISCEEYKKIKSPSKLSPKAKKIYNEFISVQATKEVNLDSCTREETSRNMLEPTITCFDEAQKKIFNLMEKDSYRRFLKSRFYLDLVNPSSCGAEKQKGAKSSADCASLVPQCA
Biotin-avidin: biotin-avidin bead binding disruption counter-screen; shares compounds with RGS16-Gao; streptavidin beads, fluorescein-biotin binding, flow cytometry; 1,700 tested, under 10 active; inhibition, % at 10 µM; AID 1783;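 active means inhibition above 50%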;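 further: median green fluorescence of gated singlet beads compared with DMSO control wells; 0% = DMSO wells and 100% = complete loss of bead fluorescence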
RGS8-Gao single: confirmation of regulators of human RGS8-Galphao interaction; shares compounds with RGS16-Gao; bead-based flow cytometry RGS8-Galphao binding, fluorescence; actives lie on both sides; binding response (% of control), % at 10 µM; actives 3% (n = 1,700); AID 1836; in the data active means binding response below about 72% or above about 130%; inactive means in between;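 further: Galphao activated as GDP AlF4 complex before binding bead RGS8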
RGS7-Gao single: confirmation of regulators of human RGS7-Galphao interaction. bead-based flow cytometry RGS7-Galphao binding; actives lie on both sides. shares compounds with RGS16-Gao. response (percent of control binding), % at 10 µM. actives 7.8% (n = 1,700); in the data active means response below about 75% or above about 130%; inactive means in between;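 further: fluorescent Galphao activated with GDP and aluminum fluoride binding bead-coupled RGS7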
RGS16-Gao conf: RGS16-Galphao interaction regulation, single point confirmation; response (% of control binding), % at 10 µM; actives 4% (n = 1,700); bead-based flow cytometry, RGS16-Galphao binding; actives lie on both sides; shares compounds with RGS16-Gao; in the data active means response below about 74% or above about 130%; inactive means in between;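 further: Galphao activated as the GDP aluminium fluoride complex binding bead-coupled RGS16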
RGS4-Gao confirm: RGS4-Galphao interaction regulation, single point confirmation; binding response (% of control), % at 10 µM; RGS4-Galphao binding, multiplexed bead flow cytometry; actives lie on both sides; actives 4% (n = 1,700); shares compounds with RGS16-Gao; in the data active means binding response below about 74% or above about 130%; inactive means in between
RGS19-Gao conf: confirmation of regulators of human RGS19-Galphao interaction. actives 5% (n = 1,700). bead-based flow cytometry RGS19-Galphao binding; actives lie on both sides. shares compounds with RGS16-Gao. AID 1841. response (percent of control binding), % at 10 µM; in the data active means response below about 50% or above about 160%; inactive means in between;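 further: 100% = no compound control and 0% = blank background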
* hit, by the source's call; i = inactive; ? = inconclusive; · = not tested or not shown; [ ] = remark or other dose. Sampled rows, rich in hits. Any-hit rate of the full collection: about 1.2%. Unless noted, how the calls were made is not given here.

SMILES	GSH fluor	RGS7-Gao reg	Avidin bead fluor	RGS8-Gao reg	RGS4-Gao reg	RGS16-Gao	RGS4-Gao HTS	Biotin-avidin	RGS8-Gao single	RGS7-Gao single	RGS16-Gao conf	RGS4-Gao confirm	RGS19-Gao conf
CN1C(=O)/C(=C/c2ccccc2OCc2cccc(F)c2)N(C)C1=S	36	·	·	·	·	·	·	2	100	99	101	99	97
CCC(Cc1ccccc1)NC(=O)C1=C(C)C(=O)OC12CCC(C)CC2 (stereo unspecified)	13	32*	3	56*	59	50	59*	-2	90	76	87	83	76
COc1ccc(-n2c(COc3cccc4cccnc34)nnc2SCC(=O)O)cc1	13	99	9	100	99	93	·	·	·	·	·	·	·
Cc1cc(NC(=O)Nc2cc(C)nn2-c2ccccc2)n(-c2ccccc2)n1	37	101	19	100	102	105	·	·	·	·	·	·	·
COc1ccc(OCC(=O)N2CCN(c3nnc(-c4ccccc4)c4ccccc34)CC2)cc1	18	15*	-1	22*	12*	8.3*	·	-1	111	120	115	115	99
COc1ccc(-n2c(C)cc(-c3csc(N)n3)c2C)cc1	8	-0.7*	-5	13*	13*	0.5*	·	-2	98	100	99	100	107
COC(=O)Nc1csc2c1NC(=O)CCCC2	·	?	-1	18*	-9.2*	-4.2*	·	-1	95	84	91	93	99
CC(=O)c1sc2nc(-c3cccs3)cc(C(F)(F)F)c2c1N	28	100	25	98	95	95	·	·	·	·	·	·	·
O=C(CN1CCN(C(=O)c2ccco2)CC1)Nc1ccc2c(c1)OCCO2	36	178*[activator]	223*	99	122	108	122*	0	97	94	95	99	98
O=C(CSc1nnnn1-c1ccccc1)Nc1ncc2c(n1)CC(c1ccco1)CC2=O (stereo unspecified)	17	39*	14	57*	35*	39	·	3	101	88	98	94	89
COc1ccc(N2CCN(C(=O)c3cccn4c(=O)c5ccccc5nc34)CC2)cc1	17	101	11	102	101	105	·	·	·	·	·	·	·
Cc1cccc(C)c1NC(=O)C(=O)c1cn(C)c2ccccc12	20	102	9	99	97	99	·	·	·	·	·	·	·
COc1ccc(/C(C)=N/OCC(=O)N2CC3(C)CC2CC(C)(C)C3)cc1 (stereo unspecified)	13	276*[activator]	1	282*[activator]	304*[activator]	-45	·	0	107	109	113	109	124
CS(=O)(=O)N(CC(=O)Nc1cccnc1)c1ccc2c(c1)OCO2	17	·	·	·	·	·	·	4	92	80	84	87	78
O=C(c1cc2n(n1)C(C(F)(F)F)CC(c1ccco1)N2)N1CCN(c2ccccn2)CC1 (stereo unspecified)	46	·	·	·	·	·	·	-1	99	99	103	96	119
O=C(CN1CCN(c2ncc(C(F)(F)F)cc2Cl)CC1)NC(=O)NCc1ccccc1	11	103	21	102	102	107	·	·	·	·	·	·	·
O=C(Cn1cccc1C(=O)c1ccccc1)NCc1ccc(Cl)cc1	20	99	11	100	101	103	·	·	·	·	·	·	·
COc1ccc([N+](=O)[O-])cc1NC(=O)/C=C/C(=O)O	10	92	2	66	91	13*	91*	i	103	101	107	102	118
CCOC(=O)c1cc2sccc2n1CC(=O)N1CCCC1	31	150*[activator]	48*	104	113	121	113*	-1	96	96	96	95	94
CC(C(=O)NC(=O)NCc1ccccc1)N1C(=O)c2ccccc2C1=O (stereo unspecified)	38	·	·	·	140	·	·	0	98	97	96	98	106
O=C(CN1C(=O)NC2(CCCC2)C1=O)NCCC1=CCCCC1	12	29*	14	31*	37*	27	·	-1	101	98	101	99	98
NC(=O)c1ccc(NC(=O)c2ccc(CN3CCOCC3)cc2)cc1	34	·	·	·	·	·	·	-2	101	102	101	101	99
Cc1cccc(NC(=O)C2Cc3ccccc3CN2C(=O)OCc2ccccc2)c1C (stereo unspecified)	6	90	6	79	91	12*	91*	-2	111	102	118	102	116
CCc1nccn1S(=O)(=O)c1cc(OC)c(Cl)cc1OC	12	-76*	-4	12*	-222*	77	·	-1	101	75*	89	84	57
C/C(CC(=O)Nc1cccc(Cl)c1Cl)=N\NC(=O)c1ccccc1C	12	98	8	99	98	98	·	·	·	·	·	·	·
COc1cccc(NC(=O)C(=O)NCCc2ccc(F)cc2)c1	·	?	7	100	102	101	·	·	·	·	·	·	·
Cc1ccc(CNC(=O)COC(=O)c2c(C)noc2C)cc1	29	142	5	132	157*[activator]	142	·	1	101	99	100	100	93
COCC(=O)Nc1ccc(OC)c(Cl)c1	19	53	3	52*	98	98	98*	-1	101	98	100	101	97
